In all, about 410,000 compounds went through this assay and about 7,200 (1.8%) were called active. Another 7% or so got no clear call; they are omitted. Calls follow the shape of the dose curve; as a rule, active = well fitted activation curve with a large enough effect; inconclusive = small, poorly fitted or top-dose-only effect, or another doubt; inactive = no such curve, though single readings can be large or run the other way. The entries come from a sample that favours actives as a whole.
Experiment: qHTS of TDP-43 Inhibitors; also: nearly all actives have a fitted effect of over 50% in size; as to growth rescue (activation): % of control where 0% means no effect
Settings: TDP-43 expressing yeast growth rescue, BacTiter-Glo, 24 h; series mostly up to 46.1 µM; growth rescue (activation): at the top concentration
How it was run: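 Yeast cells expressing TDP-43 under galactose induction are exposed to compounds for 24 hr at 30 deg C. BacTiter-Glo luminescence measures growth, so protective compounds score as activators.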
Potency is read from the fitted curve at half-maximal effect.

Growth rescue (activation), inactive:
COc1cccc(NC(=O)c2csnn2)c1 10.3%, O=C(Nc1cc(C(F)(F)F)ccc1Cl)c1ccc2c(c1)CCN2S(=O)(=O)c1ccccc1 0.492%, Cc1cn(C)c(CC(=O)NCc2ccc(Cl)cc2)c1C(=O)O 15.2%, S=c1[nH]nc(NCCc2ccccc2)s1 -8.25% [at 0.397 µM], O=C(COc1ccc2ccccc2c1)N1CCN(C(=O)c2cccs2)CC1 11%, CCOC(=O)C1CCCN(CC(=O)Nc2cc(C)c3c(=O)oc4ccccc4c3n2)C1 (configuration not stated) 12.8%, CC1Cc2nc(SCC(=O)Nc3ccccc3F)n(C)c(=O)c2S1 (configuration not stated) 25.8%, O=C(COC(=O)Cc1ccc([N+](=O)[O-])cc1)NC1CCCCCC1 6.3%, CCc1ccc(NC(=O)CCS(=O)(=O)c2cc3c(cc2Cl)NC(=O)CO3)cc1 5.16%, CC1CN(C(=O)N2CCC(C(=O)NCc3cccs3)CC2)c2ccccc2O1 (configuration not stated) 26.7%, COc1cc(OC)c(OC)cc1/C=C/c1nc2cc3ccccc3cc2c(=O)n1-c1ccc(F)c(Cl)c1 21.1%, COc1ccc(C2Sc3ccccc3NC3=C2C(=O)c2ccccc23)c(OC)c1OC (configuration not stated) 0%, COc1ccc(OCc2ccc(-c3nc(C#N)c(N4CCN(c5ccccc5)CC4)o3)o2)cc1 6.14%, CC(=O)N1CCCc2cc(S(=O)(=O)N3CCC(C(=O)NC4CCCCC4)CC3)ccc21 19.1%, Cc1ccc(-c2nc(COC(=O)c3c(C)noc3C)cs2)cc1 1.65%, Cc1cc(C)cc(NC(c2nnc(-c3cccc(F)c3)o2)c2ccc(F)cc2Cl)c1 (configuration not stated) 11.8%, COc1ccc(NC(=O)N2CCCn3nc(C)cc32)cc1OC 16%, COc1ccc2oc(-c3ccc(C)c(NC(=O)c4sc5ccccc5c4Cl)c3)nc2c1 -4.39%, Cc1ccccc1CNC(=O)CSc1nnc(C)c2c(C)n(-c3ccccc3)nc12 -0.0928%, COc1ccccc1-c1cc2nc(C)c(CCC(=O)NC3CCCCC3)c(C)n2n1 15.4%, O=S(=O)(c1ccc(Br)cc1)c1nnn2c1nc(NC1CCCCCC1)c1sccc12 -1.95%, Nc1cccc(-c2cncc(N3CCN(Cc4ccccn4)CC3)n2)c1 -0.5%, COc1ccc(CCNc2nc(-c3ccc(Cl)cc3)cc(C(F)(F)F)n2)cc1OC -4.55%, COc1ccc(Cl)cc1-c1cc(C(=O)Nc2cc(OC)c(OC)c(OC)c2)[nH]n1 0%, CC(=O)Nc1ccc(NC(=O)C2CCCN2S(=O)(=O)c2cccc(C(F)(F)F)c2)cc1 (configuration not stated) 14.9%, COc1ccc(NC(=O)Cn2c(=O)cc(C)c3c(C)nn(-c4cccc(Cl)c4C)c32)cc1OC 15.4%, COc1ccc(NC(=O)C(c2ccccc2)N2Cc3ccccc3C2=O)cc1 (configuration not stated) 0% [at 9.22 µM], O=C(c1ccco1)n1nc(-c2ccc(Cl)cc2)nc1NCc1ccccc1 5%, CC(=O)N1CCCc2cc(S(=O)(=O)Nc3ccc(Cl)cc3F)ccc21 26.2%, CCCC(=O)Nc1ccc2oc(-c3ccc(O)c(Br)c3)nc2c1 18%, COc1ccc([N+](=O)[O-])cc1NCC(=O)c1ccc(C)cc1 -14.4%, COc1cccc2c1cc1c(=O)n(CC(=O)N3CCN(c4cccc(Cl)c4)CC3)nc(C)n12 7.4%, COc1ccc(-n2c(C)csc2=S)cc1 14.9%, O=C(Nc1ccc(F)cc1F)c1cnn(-c2ccc(F)cc2)c1-n1cccc1 19.2%, CCOC(=O)c1c(C)oc2ccc(N(C(=O)c3ccncc3)S(=O)(=O)c3ccc(CC)cc3)cc12 19.9%, Cc1cccc(OCCSc2nc3ccc(NC(=O)COc4ccccc4C)cc3s2)c1 -10.4%, Cc1ccc(-n2ncc3c(=O)n(Cc4cccc(C(F)(F)F)c4)cnc32)cc1C 22.9%, CCOc1cccc(CNC(=O)c2ccc(N3CCCC3)c(NC(=O)Nc3ccccc3CC)c2)c1 14.4%, CC(C)c1ccc(C2CC(=O)N3CN(C4CCCCC4)CSC3=C2C#N)cc1 (configuration not stated) -0.958%, Cc1nn(CC(=O)N2CCN(c3cccc(C(F)(F)F)c3)CC2)c(=O)c2cc3sccc3n12 7.26%, Cc1cc(NC(=O)c2cc(-c3cccs3)on2)nn1Cc1ccc(Cl)cc1 -13.4%, Cc1ccc2nc(N3CCN(c4cccc(Cl)c4)CC3)c3nnnn3c2c1 1.49%, COc1ccc(C2=NS(=O)(=O)N(C)C(C(=O)N(C)Cc3ccccc3)=C2)cc1 23.4%, Cc1ccc(Cl)cc1N(C)C(=O)Cn1nc(Cc2cccnc2)c2ccccc2c1=O -12.3%, Cc1ccc(C(=O)COC(=O)CCCC(=O)NC2CCCCC2)cc1[N+](=O)[O-] 5.33%, CC1=C(C(=O)N2CCN(c3cccc(C(F)(F)F)c3)CC2)C2(CCCCC2)OC1=O 7.17%, Cc1ccc(S(=O)(=O)NCC(=O)N2CCOCCOCCOCCOCC2)cc1 -6.52%, COc1ccccc1OCCC(=O)OCC(=O)NC(=O)NC(C)(C)C -2.09%, COc1ccc2c(c1)c1ncn(Cc3ccccn3)c(=O)c1n2C -11.4%, COC(=O)c1ccc(Sc2ccc(F)cc2)c(N)c1 3.11%, O=C(COc1ccccc1)Nc1nonc1NC(=O)COc1ccccc1 -3.33%, CCSc1nnc(NC(=O)c2cc(=O)c3cc(C)c(C)cc3o2)s1 21.7%, O=C(CSc1nnc(CNC(=O)c2ccc(F)cc2)o1)Nc1ccc2c(c1)OCO2 -0.573%, CCn1c(=O)cc(OCC(=O)Nc2cc(Cl)c(OC)cc2OC)c2ccccc21 8.79%, COc1ccc(N2CCN(C(=O)c3c(C)oc4nc(C)nc(N5CCCC5)c34)CC2)cc1 24.1%, CCOc1cc(/C=C2\SC(N3CCCC(C)C3)=NC2=O)ccc1O (configuration not stated) -3.68%, O=C(NCc1ccccc1)c1cc(-c2cccc(Cl)c2)on1 10.6%, COC(=O)c1sc2ncccc2c1-n1c(C)ccc1C 22.8%, CCc1nnc(SCC(=O)Nc2cc(OC)ccc2OC)nc1CC 31%, Cc1ccc(NC(=O)Cn2nnc3sc4c(c3c2=O)CCC(C)C4)cc1 (configuration not stated) 0%, N#C/C(=C\c1cccc(F)c1)c1nc(-c2cc3c(ccc4ccccc43)oc2=O)cs1 -13.3%, O=C(CC1Oc2ccccc2NC1=O)NCc1ccc(F)cc1 (configuration not stated) -2.06%, O=C(CSc1ccc(-c2ccc(F)cc2)nn1)Nc1ccc2c(c1)OCCO2 17.7%, COc1ccc(CN2CCc3nc(Nc4ccccc4)ncc3C2)c(OC)c1OC 9.73%, COc1cccc(CNC(=O)c2ccc3c(c2)sc2nc(-c4cccc(OC)c4)cn23)c1 11.4%, Cc1ccc(NC(=O)Cc2ccc(NC(=O)N3CCCCc4ccccc43)cc2)cc1 16.1%, CCOC(=O)N1CCc2c(sc3c2C(=O)NC(c2ccccc2F)N3)C1 (configuration not stated) 15.8%, C=CCn1c(-c2ccccc2OCC)n[nH]c1=S 4.11%, C=CCn1c(-c2ccc3[nH]c(C)c(C)c3c2)n[nH]c1=S 4.8%, Cc1ccc2ncc(C(=O)Nc3ccc(OC(F)(F)F)cc3)c(=O)n2c1 0.45%, Cc1c(CCNC(=O)c2ccc(C(F)(F)F)cc2)sc2nc(-c3ccc(F)cc3)nn12 1.73%, Cc1[nH]c2ccccc2c1-c1ccc(Cl)nn1 -8.17% [at 9.22 µM], Cc1ccc(Cl)cc1N1CCN(C(=O)CN2C(=O)COc3ccc(S(=O)(=O)N4CCOCC4)cc32)CC1 16.2%, Cc1nn(-c2ccccc2)c2sc(C(=O)N(Cc3ccco3)C(C)C(=O)NC(C)(C)C)cc12 (configuration not stated) 11.9%, O=C(Nc1cccc(C(=O)O)c1)/C(=C\c1ccccc1)NC(=O)c1ccc(Br)o1 -9.24%, CN(Cc1ccccc1)S(=O)(=O)c1ccc(F)c(C(=O)Nc2cccc(Cl)c2Cl)c1 -4.13%, CCOc1ccc(NC(=O)c2c(NC(=O)Cc3ccccc3)sc3c2CCCCC3)cc1 0.279%, CCc1ccccc1NC(=O)/C(=C/c1ccccc1)c1ccccc1 -2.9%, CC1=Nc2cc(C(=O)NCc3ccc(C)cc3)ccc2Sc2ccc(Cl)cc21 21.4%

Potency, active:
COc1cc(NS(=O)(=O)c2ccc3ccccc3c2)c2ncccc2c1 12.6 µM, COc1ccc(Cl)cc1NC(=O)c1cccc(N2C(=O)C3CC=CCC3C2=O)c1 (configuration not stated) 11.2 µM, COc1ccc(-c2ccc(C(=O)NC(C)C)c3occc23)c(C)c1 28.2 µM, CCc1c(-c2ccc(F)cc2)ncn1Cc1cccc(-c2ccccc2)c1 15.8 µM, Cc1ccc(-c2nnc(SCC(=O)N/N=C/c3cccs3)n2-c2ccc(C)cc2)cc1 22.4 µM, Cc1cc(Cl)ccc1OCc1nc(-c2ccncc2)no1 20 µM, COc1ccc(C)cc1Nc1n[n+](-c2ccccc2)c(-c2cccc(Cl)c2Cl)s1 35.5 µM, C=CCNc1nc(N)c([N+](=O)[O-])c(NC2CCCCC2)n1 7.08 µM, Nc1cccc(-c2cc(-c3ccccc3)nc(-c3cccc(N)c3)n2)c1 14.1 µM, N#CCSc1nn(-c2ccc(F)cc2)c(=S)s1 15.8 µM, CCn1nnc2cc(C(=O)Nc3ccc(C(=O)OC(C)C)cc3)ccc21 11.2 µM, Cc1ccc(Nc2nc(-c3ccc(O)cc3O)cs2)nc1 20 µM, COc1ccc(-c2cc3nc(C)c(CCC(=O)NC(C)CCc4ccco4)c(C)n3n2)c(OC)c1 (configuration not stated) 17.8 µM, O=c1onc(-c2cccs2)n1Cc1ccccc1 12.6 µM, Cc1ccc(Nc2c(-c3ccc(Cl)cc3)nc3sccn23)c(C)c1 25.1 µM, CC(=O)OCC1(O)CC23CCC4c5ccoc5CCC4(C)C2CCC1C3 (configuration not stated) 17.8 µM, CSC(=S)N/N=C/c1c[nH]c2ccccc12 12.6 µM, Cc1nn(-c2ccccc2)c(Cl)c1C(=O)Nc1ccccc1 11.2 µM, CC(=O)Nc1cc(C(=O)NCc2ccc(F)cc2Cl)ccc1Sc1ccc(Cl)cc1 11.2 µM, O=S(=O)(NCC1OCCc2ccccc21)c1ccccc1 (configuration not stated) 10 µM, Cc1cccc(N2CCN(C(=O)CCSCc3ccccc3F)CC2)c1C 20 µM, O=C(CSC1=NCCS1)Nc1nc(-c2ccccc2)cs1 22.4 µM, CC(=O)c1nc2ccccc2n1Cc1ccccc1 11.2 µM
